Source: PubChem BioAssay AID1159580 (chemical genetic matrix, 2015)
The campaign covered roughly 5,500 compounds. About 2,000 (36%) were called active. Not shown: some 18% with an inconclusive outcome. No stated cut-off is given here; in the data, active means normalized growth mostly below about 0.91 (no sharp cut-off); inconclusive means no clear call, values can overlap the other calls; inactive means mostly above about 0.92. The list shows a part of the results.

Experiment: chemical genetic growth profiling, strain panel (AID 1159580);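 further: tested at 20 µM; growth read once vehicle control cultures reached saturation at 30 °C; 1 = growth at the plate median or of vehicle wells; lower values mean less growth of the strain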
Settings: growth OD
[1] = S. cerevisiae deletion strains, locus YGR078C, strain PAC10, hits give low values
[2] = S. cerevisiae deletion strains, locus YMR263W, strain SAP30, hits give low values
[3] = S. cerevisiae deletion strains, locus YMR307W, strain GAS1, hits give low values
[4] = S. cerevisiae deletion strains, locus YNL322C, strain KRE1, hits give low values
[5] = S. cerevisiae deletion strains, locus YPL241C, strain CIN2, hits give low values
[6] = S. cerevisiae deletion strains, locus YDL101C, strain DUN1, hits give low values
[7] = S. cerevisiae deletion strains, locus YHR030C, strain SLT2, hits give low values

Measured: normalized growth

CCCc1c(-c2ccc(O)cc2)nn(-c2ccc(O)cc2)c1-c1ccc(O)cc1
inactive: S. cerevisiae deletion strains, locus YAL040C, strain CLN3, hits give low values 0.985 | S. cerevisiae deletion strains, locus YCL061C, strain MRC1 (second series), hits give low values 0.999 | S. cerevisiae deletion strains, locus YDR363W, strain ESC2, hits give low values 0.994 | S. cerevisiae deletion strains, locus YER002W, strain NOP16, hits give low values 1 | [1] 1 | [2] 0.995 | [3] 1.01 | S. cerevisiae deletion strains, locus YNL175C, strain NOP13, hits give low values 1.02 | S. cerevisiae deletion strains, locus YNL197C, strain WHI3, hits give low values 1.01 | S. cerevisiae deletion strains, locus YNL224C, strain SQS1, hits give low values 1 | [4] 0.988 | S. cerevisiae deletion strains, locus YOR083W, strain WHI5 (second series), hits give low values 0.948 | [5] 0.991

O=C1CCc2cccc3cccc1c23
inactive: S. cerevisiae deletion strains, locus YAL013W, strain DEP1, hits give low values 0.963 | S. cerevisiae deletion strains, locus YBR229C, strain ROT2, hits give low values 0.984 | [6] 0.932 | S. cerevisiae deletion strains, locus YDR150W, strain NUM1, hits give low values 0.966 | S. cerevisiae deletion strains, locus YEL061C, strain CIN8, hits give low values 0.954 | [1] 0.962 | [7] 0.769 | S. cerevisiae deletion strains, locus YHR087W, strain rtc3, hits give low values 1.01 | S. cerevisiae deletion strains, locus YJL187C, strain SWE1, hits give low values 0.981 | S. cerevisiae deletion strains, locus YJR043C, strain POL32, hits give low values 0.988 | S. cerevisiae deletion strains, locus YJR075W, strain HOC1, hits give low values 0.997 | S. cerevisiae deletion strains, locus YLR058C, strain SHM2 (second series), hits give low values 0.982 | S. cerevisiae deletion strains, locus YML094W, strain GIM5, hits give low values 0.921 | S. cerevisiae deletion strains, locus YMR219W, strain ESC1, hits give low values 0.988 | [2] 0.969 | [3] 1.03 | S. cerevisiae deletion strains, locus YNL153C, strain GIM3, hits give low values 0.934 | S. cerevisiae deletion strains, locus YNL298W, strain CLA4 (second series), hits give low values 0.906 | [4] 0.957 | S. cerevisiae deletion strains, locus YNR030W, strain Alg12, hits give low values 0.927 | S. cerevisiae deletion strains, locus YPL055C, strain LGE1, hits give low values 1 | [5] 0.933 | S. cerevisiae deletion strains, locus YPR135W, strain CTF4, hits give low values 0.713 | S. cerevisiae strains, strain wild type, hits give low values 0.949
active: S. cerevisiae deletion strains, locus YLR039C, strain RIC1, hits give low values 0.679 | S. cerevisiae deletion strains, locus YLR085C, strain ARP6, hits give low values 0.764 | S. cerevisiae deletion strains, locus YLR262C, strain YPT6, hits give low values 0.672

Cc1cccc(N=NC(C(=O)C(F)(F)F)=C(O)c2cccs2)c1
active: S. cerevisiae deletion strains, locus YLR113W, strain HOG1, hits give low values 0.713 | S. cerevisiae deletion strains, locus YPL256C, strain CLN2, hits give low values 0.777
inactive: S. cerevisiae deletion strains, locus YAR019C, strain CDC15, hits give low values 0.995 | S. cerevisiae deletion strains, locus YBL105C, strain PKC1, hits give low values 0.985 | S. cerevisiae deletion strains, locus YBR135W, strain CKS1, hits give low values 0.987 | S. cerevisiae deletion strains, locus YBR136W, strain MEC1, hits give low values 0.993 | S. cerevisiae deletion strains, locus YBR160W, strain CDC28, hits give low values 0.996 | S. cerevisiae deletion strains, locus YDL017W, strain CDC7, hits give low values 0.986 | S. cerevisiae deletion strains, locus YDL028C, strain MPS1, hits give low values 0.996 | [6] 0.988 | S. cerevisiae deletion strains, locus YDL108W, strain KIN28, hits give low values 0.984 | S. cerevisiae deletion strains, locus YDL132W, strain cdc53, hits give low values 0.978 | S. cerevisiae deletion strains, locus YDL214C, strain PRR2, hits give low values 0.975 | S. cerevisiae deletion strains, locus YDR052C, strain DBF4, hits give low values 0.99 | S. cerevisiae deletion strains, locus YDR054C, strain cdc34, hits give low values 0.976 | S. cerevisiae deletion strains, locus YDR226W, strain ADK1, hits give low values 0.992 | S. cerevisiae deletion strains, locus YDR477W, strain SNF1, hits give low values 0.975 | S. cerevisiae deletion strains, locus YER123W, strain YCK3, hits give low values 0.979 | S. cerevisiae deletion strains, locus YER133W, strain GLC7, hits give low values 0.975 | S. cerevisiae deletion strains, locus YFL009W, strain cdc4, hits give low values 0.988 | S. cerevisiae deletion strains, locus YFL029C, strain CAK1, hits give low values 0.993 | S. cerevisiae deletion strains, locus YFR003C, strain YPI1, hits give low values 0.99 | S. cerevisiae deletion strains, locus YFR019W, strain FAB1, hits give low values 0.992 | S. cerevisiae deletion strains, locus YFR028C, strain CDC14, hits give low values 0.983 | S. cerevisiae deletion strains, locus YGR040W, strain KSS1, hits give low values 0.974 | S. cerevisiae deletion strains, locus YGR052W, strain FMP48, hits give low values 0.927 | S. cerevisiae deletion strains, locus YGR092W, strain DBF2, hits give low values 0.946 | [7] 0.876 | S. cerevisiae deletion strains, locus YHR079C, strain IRE1, hits give low values 0.749 | S. cerevisiae deletion strains, locus YHR082C, strain KSP1, hits give low values 1.07 | S. cerevisiae deletion strains, locus YHR205W, strain SCH9, hits give low values 0.985 | S. cerevisiae deletion strains, locus YIL147C, strain SLN1, hits give low values 0.988 | S. cerevisiae deletion strains, locus YJL095W, strain BCK1, hits give low values 0.787 | S. cerevisiae deletion strains, locus YJL128C, strain PBS2, hits give low values 0.944 | S. cerevisiae deletion strains, locus YJL157C, strain FAR1, hits give low values 0.989 | S. cerevisiae deletion strains, locus YJR016C, strain ILV3, hits give low values 0.984 | S. cerevisiae deletion strains, locus YJR066W, strain TOR1 (second series), hits give low values 0.988 | S. cerevisiae deletion strains, locus YJR066W, strain TOR1, hits give low values 1.07 | S. cerevisiae deletion strains, locus YKL048C, strain ELM1, hits give low values 0.976 | S. cerevisiae deletion strains, locus YKL067W, strain YNK1, hits give low values 0.976 | S. cerevisiae deletion strains, locus YKL101W, strain HSL1, hits give low values 0.951 | S. cerevisiae deletion strains, locus YKL193C, strain SDS22, hits give low values 0.991 | S. cerevisiae deletion strains, locus YKL203C, strain TOR2, hits give low values 1.06 | S. cerevisiae deletion strains, locus YLR133W, strain CKI1, hits give low values 0.983 | S. cerevisiae deletion strains, locus YLR403W, strain SFP1, hits give low values 0.979 | S. cerevisiae deletion strains, locus YML070W, strain DAK1, hits give low values 0.973 | S. cerevisiae deletion strains, locus YMR001C, strain CDC5, hits give low values 0.979 | S. cerevisiae deletion strains, locus YMR205C, strain PFK2 (second series), hits give low values 0.984 | S. cerevisiae deletion strains, locus YMR277W, strain FCP1, hits give low values 0.989 | S. cerevisiae deletion strains, locus YNL006W, strain LST8, hits give low values 0.988 | S. cerevisiae deletion strains, locus YNL020C, strain ARK1, hits give low values 0.979 | S. cerevisiae deletion strains, locus YNL161W, strain CBK1, hits give low values 0.99 | S. cerevisiae deletion strains, locus YNL183C, strain NPR1, hits give low values 0.842 | S. cerevisiae deletion strains, locus YNL207W, strain RIO2, hits give low values 0.986 | S. cerevisiae deletion strains, locus YNL222W, strain SSU72, hits give low values 0.987 | S. cerevisiae deletion strains, locus YNL307C, strain MCK1 (second series), hits give low values 0.984 | S. cerevisiae deletion strains, locus YOL078W, strain AVO1, hits give low values 0.988 | S. cerevisiae deletion strains, locus YOL136C, strain PFK27, hits give low values 0.989 | S. cerevisiae deletion strains, locus YOR061W, strain CKA2, hits give low values 0.983 | S. cerevisiae deletion strains, locus YOR119C, strain RIO1, hits give low values 0.999 | S. cerevisiae deletion strains, locus YOR231W, strain MKK1, hits give low values 0.797 | S. cerevisiae deletion strains, locus YOR329C, strain SCD5, hits give low values 0.984 | S. cerevisiae deletion strains, locus YPL031C, strain PHO85, hits give low values 0.953 | S. cerevisiae deletion strains, locus YPL153C, strain RAD53, hits give low values 0.948 | S. cerevisiae deletion strains, locus YPL204W, strain HRR25, hits give low values 0.97 | S. cerevisiae deletion strains, locus YPL209C, strain IPL1, hits give low values 0.99 | S. cerevisiae deletion strains, locus YPR025C, strain CCL1, hits give low values 0.985 | S. cerevisiae deletion strains, locus YPR106W, strain ISR1, hits give low values 0.98 | S. cerevisiae deletion strains, locus YPR111W, strain DBF20, hits give low values 0.972 | S. cerevisiae deletion strains, strain NNK1, hits give low values 0.995 | S. cerevisiae deletion strains, strain TSCII, hits give low values 0.988
